Data published in PubChem BioAssay AID1159580 (chemical genetic matrix, 2015).
“And” between values parts separate entries of the source, which are not always exact repeats. Equal values may be shown once. Screen size: about 5,500 compounds; about 2,000 (36%) were called active. Another 18% or so got no clear call; they are omitted. Cut-off read from the data, not from the text of the source: active = normalized growth mostly below about 0.91 (no sharp cut-off); inconclusive = no clear call, values can overlap the other calls; inactive = mostly above about 0.92. The list shows a part of the results.

Test: chemical genetic growth profiling, strain panel (AID 1159580);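 note: tested at 20 µM; growth read once vehicle control cultures reached saturation at 30 °C; 1 = growth at the plate median or of vehicle wells; lower values mean less growth of the strain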
Conditions: S. cerevisiae deletion strains, growth OD

Measured: normalized growth

C[C@@H](N)[C@@H](O)c1ccccc1
inactive: locus YAL021C, strain ccr4, hits give low values 0.991 | locus YAL030W, strain snc1, hits give low values 0.98 | locus YBL061C, strain skt5, hits give low values 1.01 | locus YBR009C, strain hhf1, hits give low values 1 | locus YBR021W, strain FUR4, hits give low values 1.05 | locus YBR023C, strain chs3, hits give low values 0.997 | locus YBR171W, strain sec66, hits give low values 1 | locus YBR229C, strain ROT2, hits give low values 0.967 | locus YBR231C, strain swc5, hits give low values 0.969 | locus YBR279W, strain paf1, hits give low values 1.01 | locus YCL011C, strain gbp2, hits give low values 0.994 | locus YCL016C, strain dcc1, hits give low values 0.985 | locus YCL029C, strain bik1, hits give low values 0.982 | locus YCL069W, strain vba3, hits give low values 1 | locus YCR088W, strain abp1, hits give low values 0.992 | locus YDL005C, strain med2, hits give low values 0.977 | locus YDL035C, strain GPR1, hits give low values 1 | locus YDL040C, strain nat1, hits give low values 1 | locus YDL074C, strain BRE1, hits give low values 1.05 | locus YDL101C, strain DUN1, hits give low values 0.983 | locus YDL134C, strain PPH21, hits give low values 0.987 | locus YDL185W, strain tfp1, hits give low values 0.966 | locus YDL192W, strain arf1, hits give low values 1.02 | locus YDR001C, strain nth1, hits give low values 1.01 | locus YDR069C, strain doa4, hits give low values 0.985 | locus YDR101C, strain arx1, hits give low values 0.989 | locus YDR137W, strain rgp1, hits give low values 0.862 | locus YDR150W, strain NUM1, hits give low values 0.994 | locus YDR159W, strain sac3, hits give low values 0.949 | locus YDR162C, strain NBP2, hits give low values 0.951 | locus YDR195W, strain ref2 0.988 | locus YDR297W, strain sur2, hits give low values 0.994 | locus YDR318W, strain mcm21, hits give low values 0.978 | locus YDR334W, strain swr1, hits give low values 0.997 | locus YDR335W, strain msn5, hits give low values 0.988 | locus YDR388W, hits give low values 0.994 | locus YDR392W, strain spt3, hits give low values 0.955 | locus YDR502C, strain sam2, hits give low values 0.991 | locus YEL003W, strain gim4, hits give low values 0.995 | locus YEL037C, strain rad23, hits give low values 1.01 | locus YEL061C, strain CIN8 (second series), hits give low values 0.993 | locus YEL061C, strain CIN8, hits give low values 0.987 | locus YER015W, strain faa2, hits give low values 0.995 | locus YER016W, strain bim1, hits give low values 0.975 | locus YER110C, hits give low values 0.974 | locus YER111C, strain swi4, hits give low values 0.981 | locus YER155C, strain BEM2 (second series), hits give low values 0.973 | locus YER155C, strain BEM2, hits give low values 1.02 | locus YER167W, strain BCK2, hits give low values 0.999 | locus YFR010W, strain ubp6, hits give low values 1 | locus YGL078C, strain dbp3, hits give low values 0.991 | locus YGL086W, strain mad1, hits give low values 1.03 | locus YGL167C, strain pmr1, hits give low values 0.999 | locus YGL173C, strain kem1, hits give low values 0.993 | locus YGL227W, strain vid30, hits give low values 1.01 | locus YGL240W, strain doc1, hits give low values 1 | locus YGL248W, strain PDE1, hits give low values 0.974 | locus YGL253W, strain hxk2, hits give low values 0.99 | locus YGR135W, strain pre9, hits give low values 0.949 | locus YGR252W, strain gcn5, hits give low values 0.968 | locus YHR013C, strain ard1, hits give low values 0.975 | locus YHR027C, strain rpn1, hits give low values 1 | locus YHR030C, strain SLT2, hits give low values 1 and 1.03 | locus YHR079C, strain IRE1 (second series), hits give low values 0.993 | locus YHR079C, strain IRE1, hits give low values 1.02 | locus YHR094C, strain hxt1, hits give low values 0.973 | locus YHR129C, strain ARP1, hits give low values 0.997 | locus YHR142W, strain chs7, hits give low values 0.971 | locus YHR200W, strain rpn10, hits give low values 0.997 | locus YIL066C, strain RNR3, hits give low values 0.966 | locus YIL073C, strain SPO22, hits give low values 1.03 | locus YIL125W, strain kgd1, hits give low values 0.986 | locus YIR030C, strain dcg1, hits give low values 0.999 | locus YJL092W, strain hpr5, hits give low values 1 | locus YJL095W, strain BCK1 (second series), hits give low values 0.999 | locus YJL095W, strain BCK1, hits give low values 0.928 and 1.01 | locus YJL115W, strain asf1, hits give low values 0.991 | locus YJL129C, strain trk1, hits give low values 0.992 | locus YJL134W, strain LCB3, hits give low values 0.988 | locus YJL154C, strain vps35, hits give low values 0.993 | locus YJL164C, strain tpk1, hits give low values 1.01 | locus YJL166W, strain qcr8, hits give low values 0.983 | locus YJL168C, strain set2, hits give low values 1.01 | locus YJL187C, strain SWE1 (second series), hits give low values 0.964 | locus YJR043C, strain POL32, hits give low values 1.01 | locus YJR066W, strain TOR1, hits give low values 0.942 | locus YJR075W, strain HOC1, hits give low values 0.984 | locus YKL009W, strain mrt4, hits give low values 1.04 | locus YKL068W, hits give low values 0.978 | locus YKL085W, strain MDH1 (second series), hits give low values 0.998 | locus YKL085W, strain MDH1, hits give low values 0.998 | locus YKL160W, strain elf1, hits give low values 0.974 | locus YKR001C, strain vps1, hits give low values 1.01 | locus YKR026C, strain gcn3, hits give low values 1.02 | locus YKR091W, strain srl3, hits give low values 0.987 | locus YLL001W, strain dnm1, hits give low values 1.01 | locus YLL026W, hits give low values 0.995 | locus YLL041C, strain sdh2, hits give low values 1.01 | locus YLR027C, strain aat2, hits give low values 0.995 | locus YLR039C, strain RIC1, hits give low values 0.953 | locus YLR058C, strain SHM2, hits give low values 0.978 | locus YLR102C, strain apc9, hits give low values 0.99 | locus YLR113W, strain HOG1, hits give low values 1.03 | locus YLR221C, strain rsa3, hits give low values 0.994 | locus YLR258W, strain gsy2, hits give low values 1.01 | locus YLR262C, strain YPT6, hits give low values 0.927 | locus YLR268W, strain sec22, hits give low values 0.988 | locus YLR320W, strain mms22, hits give low values 0.955 | locus YLR330W, strain CHS5, hits give low values 0.997 | locus YLR342W, strain FKS1 (second series), hits give low values 1.06 | locus YLR342W, strain FKS1, hits give low values 0.995 | locus YLR357W, strain rsc2, hits give low values 0.988 | locus YLR370C, strain arc18, hits give low values 1 | locus YLR371W, strain rom2, hits give low values 0.975 | locus YLR384C, strain iki3, hits give low values 0.977 | locus YLR418C, strain cdc73, hits give low values 0.939 | locus YML016C, strain PPZ1, hits give low values 0.994 | locus YML032C, strain rad52, hits give low values 0.967 | locus YML120C, strain ndi1, hits give low values 0.992 | locus YML124C, strain tub3, hits give low values 0.993 | locus YMR058W, strain fet3, hits give low values 0.972 | locus YMR078C, strain ctf18, hits give low values 1.01 | locus YMR125W, strain sto1, hits give low values 0.983 | locus YMR129W, hits give low values 0.997 | locus YMR205C, strain PFK2, hits give low values 0.998 | locus YMR223W, strain ubp8, hits give low values 0.964 | locus YMR231W, strain pep5, hits give low values 1 | locus YMR263W, strain SAP30, hits give low values 0.987 | locus YMR307W, strain GAS1, hits give low values 1.09 | locus YNL067W, strain RPL9B, hits give low values 0.975 | locus YNL071W, strain lat1, hits give low values 0.989 | locus YNL153C, strain GIM3, hits give low values 0.974 | locus YNL183C, strain NPR1, hits give low values 0.929 | locus YNL209W, strain ssb2, hits give low values 1.01 | locus YNL233W, strain BNI4, hits give low values 1 | locus YNL248C, strain rpa49, hits give low values 0.99 | locus YNL250W, strain rad50, hits give low values 0.992 | locus YNL271C, strain bni1, hits give low values 0.995 | locus YNL298W, strain CLA4, hits give low values 0.982 | locus YNL307C, strain MCK1, hits give low values 0.984 | locus YNL322C, strain KRE1 (second series), hits give low values 0.99 | locus YNR049C, strain mso1, hits give low values 1.01 | locus YNR052C, strain pop2, hits give low values 0.973 | locus YOL006C, strain TOP1, hits give low values 1.02 | locus YOL012C, strain htz1 1.02 | locus YOL147C, strain pex11, hits give low values 0.996 | locus YOR001W, strain rrp6, hits give low values 1 | locus YOR061W, strain CKA2, hits give low values 0.98 | locus YOR069W, strain VPS5, hits give low values 1 | locus YOR070C, strain gyp1, hits give low values 0.999 | locus YOR080W, strain dia2, hits give low values 1 | locus YOR083W, strain WHI5, hits give low values 0.948 | locus YOR106W, strain vam3, hits give low values 1 | locus YOR136W, strain idh2, hits give low values 0.993 | locus YOR144C, strain elg1, hits give low values 0.989 | locus YOR184W, strain ser1, hits give low values 1.01 | locus YOR231W, strain MKK1, hits give low values 1.01 | locus YOR265W, strain rbl2, hits give low values 0.993 | locus YOR270C, strain vph1, hits give low values 0.9 | locus YOR290C, strain snf2, hits give low values 0.993 | locus YOR316C, strain cot1, hits give low values 0.985 | locus YPL051W, strain arl3, hits give low values 0.981 | locus YPL078C, strain atp4, hits give low values 0.98 | locus YPL106C, strain sse1, hits give low values 1 | locus YPL240C, strain hsp82, hits give low values 1 | locus YPL241C, strain CIN2, hits give low values 0.989 | locus YPL256C, strain CLN2, hits give low values 1.03 | locus YPR119W, strain clb2, hits give low values 1.01 | locus YPR141C, strain kar3, hits give low values 0.994 | locus YPR163C, strain tif3, hits give low values 0.971 | locus YPR167C, strain met16, hits give low values 1 | strain wtn01, hits give low values 1.03
active: locus YAL026C, strain drs2, hits give low values 0.89 | locus YLR262C, strain YPT6 (second series), hits give low values 0.823
